Inconclusive results are not listed. The source made the active and inactive calls. The call rests on the fitted dose curve; in most records, active means well fitted curve in the direction sought with a large enough effect; inconclusive means small, poorly fitted or top-dose-only effect, or another doubt; inactive means no such curve, though single readings can be large; an effect the other way counts as inactive or inconclusive.
How the values were obtained:
UISO = experiment: qHTS assay to identify novel small-molecules to repurpose for Merkel cell carcinoma treatment (AID 1296009); conditions: MCC and control cell lines, CellTiter-Glo viability, 72 h; series mostly up to 46 µM; further: nearly all actives have a fitted effect of over 60% in size
Outline: (§1)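 Cells were incubated with compound for 72 hr at 37 degree celsius before CellTiter-Glo addition. Luminescence was normalized with no-cell wells as full cytotoxicity and DMSO as baseline.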

WaGa = experiment: as above; conditions: MCC and control cell lines, CellTiter-Glo viability, 72 h; series mostly up to 46 µM
Outline: as §1

C33A = experiment: Primary qHTS to identify gynecologic anti-cancer compounds using libraries of approved drugs and bioactive compounds (AID 1345084); conditions: Gynecologic cancer cell panel viability, ATPlite luminescence, 48 h; series mostly up to 57.5 µM; further: nearly all actives have a fitted effect of over 55% in size; further: potency means the concentration at half of the fitted maximal effect
Outline: (§2)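 ATP-based viability (ATPlite), 1,000 cells/well, 16 h pre-incubation, 48 h compound at 37 C, 5% CO2, 15 min RT before read.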

CAOV3 = experiment: as above; conditions: Gynecologic cancer cell panel viability, ATPlite luminescence, 48 h; series mostly up to 57.5 µM
Outline: as §2

CASKI = experiment: as above; conditions: Gynecologic cancer cell panel viability, ATPlite luminescence, 48 h; series mostly up to 57.5 µM
Outline: as §2

Es-2 = experiment: as above; conditions: Gynecologic cancer cell panel viability, ATPlite luminescence, 48 h; series mostly up to 57.5 µM
Outline: as §2

Hek293T = experiment: as above; conditions: Gynecologic cancer cell panel viability, ATPlite luminescence, 48 h, control line for the selectivity index; series mostly up to 57.5 µM
Outline: as §2

JEG-3 = experiment: as above; conditions: Gynecologic cancer cell panel viability, ATPlite luminescence, 48 h; series mostly up to 57.5 µM
Outline: as §2

OV90 = experiment: as above; conditions: Gynecologic cancer cell panel viability, ATPlite luminescence, 48 h; series mostly up to 57.5 µM
Outline: as §2

PA-1 = experiment: as above; conditions: Gynecologic cancer cell panel viability, ATPlite luminescence, 48 h; series mostly up to 57.5 µM
Outline: as §2

SKOV3 = experiment: as above; conditions: Gynecologic cancer cell panel viability, ATPlite luminescence, 48 h; series mostly up to 57.5 µM
Outline: as §2

Tov-21-G = experiment: as above; conditions: Gynecologic cancer cell panel viability, ATPlite luminescence, 48 h; series mostly up to 57.5 µM
Outline: as §2

Tov112D = experiment: as above; conditions: Gynecologic cancer cell panel viability, ATPlite luminescence, 48 h; series mostly up to 57.5 µM
Outline: as §2

[1] = Drug repurposing screens with cells derived from glioblastoma tumor samples (AID 1345199); conditions: GBM patient neurospheres viability, ATP luminescence, 48 h; further: nearly all actives have a fitted effect of over 40% in size; further: potency means the concentration at half of the fitted maximal effect
Outline: (§3)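 Four patient lines of CD133+ GBM neurospheres were screened at several concentrations; hits were retested in those lines plus three slower-growing GBM lines, using 48-hour treatment and ATP-based viability.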

astro = experiment: as above; conditions: viability, ATP luminescence, 48 h; series mostly up to 45.9 µM
Outline: as §3

HeLa = experiment: Primary qHTS to identify gynecologic anti-cancer compounds using libraries of approved drugs and bioactive compounds (AID 1345084); conditions: Gynecologic cancer cell panel viability, ATPlite luminescence, 48 h; series mostly up to 57.5 µM; further: nearly all actives have a fitted effect of over 55% in size; further: potency means the concentration at half of the fitted maximal effect
Outline: as §2

[2] = at 45.9 µM (top of the series), tumour line B
[3] = at 45.9 µM (top of the series), tumour line D
[4] = at 46.1 µM (top of the series), tumour line C
On the % scale 0 is the no-effect control and ±100 the full control effect.

CCOC(=O)c1cnc2c(cnn2CC)c1NN=C(C)C
active: Potency ([1]; tumour line A) 11.2 µM
inactive: Potency (UISO) | Potency (WaGa) | Potency (C33A) | Potency (CAOV3) | Potency (CASKI) | Potency (Es-2) | Potency (Hek293T) | Potency (JEG-3) | Potency (OV90) | Potency (PA-1) | Potency (SKOV3) | Potency (Tov-21-G) | Potency (Tov112D) | activity, negative = cell killing [1, 2] -11.6% | activity, negative = cell killing [1, 3] -28.3% | activity, negative = cell killing [1, 4] -18.1% | Potency (astro)

CC(C)COCC(CN(Cc1ccccc1)c1ccccc1)N1CCCC1 (configuration not stated)
active: Potency (CAOV3) 25.1 µM | Potency (OV90) 25.1 µM | Potency ([1]; tumour line A) 11.2 µM | Potency ([1]; tumour line D) 11.2 µM | Potency (astro) 35.5 µM
inactive: Potency (CASKI) | Potency (Es-2) | Potency (HeLa) | Potency (Tov-21-G) | activity, negative = cell killing [1, 4] -7.32%

CCCCCCCC/C=C\CCCCCCCC(=O)NCc1ccc(O)c(OC)c1
active: Potency (C33A) 7.94 µM
inactive: Potency (CAOV3) | Potency (CASKI) | Potency (Es-2) | Potency (Hek293T) | Potency (JEG-3) | Potency (OV90) | Potency (SKOV3) | Potency (Tov112D) | Potency (astro)

CCC(=O)c1ccc2c(c1)N(CCCN(C)C)c1ccccc1S2
inactive: Potency (C33A) | Potency (CASKI) | Potency (Es-2) | Potency (HeLa) | Potency (Hek293T) | Potency (JEG-3) | Potency (PA-1) | Potency (Tov-21-G) | Potency (Tov112D)

c1cc(CN2CCCCC2)cc(OCCCNc2nc3ccccc3s2)c1
inactive: Potency (C33A) | Potency (CAOV3) | Potency (CASKI) | Potency (Es-2) | Potency (HeLa) | Potency (JEG-3) | Potency (PA-1) | Potency (Tov-21-G) | Potency (Tov112D)

O=C(CCCN1CCC(O)(c2cccc(C(F)(F)F)c2)CC1)c1ccc(F)cc1
inactive: Potency (UISO) | Potency (WaGa) | Potency (C33A) | Potency (CAOV3) | Potency (CASKI) | Potency (Es-2) | Potency (HeLa) | Potency (Hek293T) | Potency (JEG-3) | Potency (PA-1) | Potency (SKOV3) | Potency (Tov-21-G) | Potency (Tov112D) | Potency (astro)

C[N+](C)(C)CCCCCCCCCC[N+](C)(C)C
inactive: Potency (C33A) | Potency (CASKI) | Potency (Es-2) | Potency (HeLa) | Potency (Hek293T) | Potency (JEG-3) | Potency (OV90) | Potency (PA-1) | Potency (SKOV3) | Potency (Tov-21-G) | Potency (Tov112D) | activity, negative = cell killing [1, 2] -8.43% | activity, negative = cell killing [1, 3] -24.4% | activity, negative = cell killing ([1]; at 46 µM (top of the series), tumour line A) -24.5% | activity, negative = cell killing [1, 4] -2.46%

COC(=O)[C@H]1[C@H]2C[C@@H]3c4[nH]c5cc(OC)ccc5c4CCN3C[C@H]2C[C@@H](OC(=O)c2cc(OC)c(OC)c(OC)c2)[C@@H]1OC
active: Potency ([1]; tumour line A) 5.01 µM
inactive: Potency (C33A) | Potency (CAOV3) | Potency (CASKI) | Potency (Es-2) | Potency (Hek293T) | Potency (JEG-3) | Potency (OV90) | Potency (PA-1) | Potency (SKOV3) | Potency (Tov-21-G) | Potency (Tov112D) | activity, negative = cell killing [1, 2] -27.8%

CN(C)CC/C=C1\c2ccccc2COc2ccccc21
inactive: Potency (UISO) | Potency (WaGa) | Potency (C33A) | Potency (CAOV3) | Potency (Es-2) | Potency (Hek293T) | Potency (JEG-3) | Potency (PA-1) | Potency (SKOV3) | Potency (Tov-21-G) | Potency (Tov112D) | activity, negative = cell killing [1, 2] -27.9% | activity, negative = cell killing [1, 4] -1.82%
active: Potency ([1]; tumour line A) 14.1 µM

Cc1nc2sccn2c(=O)c1CCN1CCC(=C(c2ccc(F)cc2)c2ccc(F)cc2)CC1
inactive: Potency (UISO) | Potency (C33A) | Potency (CAOV3) | Potency (CASKI) | Potency (Es-2) | Potency (HeLa) | Potency (Hek293T) | Potency (JEG-3) | Potency (PA-1) | Potency (SKOV3) | Potency (Tov-21-G) | Potency (Tov112D)
active: Potency (astro) 20 µM

CC(C)NCC(O)c1cc(O)cc(O)c1 (configuration not stated)
inactive: Potency (UISO) | Potency (WaGa) | Potency (C33A) | Potency (CAOV3) | Potency (CASKI) | Potency (Es-2) | Potency (HeLa) | Potency (Hek293T) | Potency (JEG-3) | Potency (OV90) | Potency (PA-1) | Potency (SKOV3) | Potency (Tov-21-G) | Potency (Tov112D) | activity, negative = cell killing [1, 2] -18.9% | activity, negative = cell killing [1, 3] 17.6% | activity, negative = cell killing [1, 4] -22.7%
